Here are results for 40 compounds from PubChem BioAssay (NCATS).

SMILES strings stand for the structures. Results filed as inconclusive are left out. Where a call stands in place of a potency, no number is given. Calls of active or inactive are those of the source. The call rests on the fitted dose curve; in most records, active means well fitted cell-killing curve with a large enough effect; inconclusive means small, poorly fitted or top-dose-only effect, or effect the other way; inactive means no such curve, though single readings can be large or run the other way.
Potency means the concentration at half of the fitted maximal effect.

A short description of this assay: Quantitative High-Throughput drug screen in 47 multiple myeloma cell lines against the NCATS MIPE library collection: KMM1_JCRB cell viability assay (AID 1918960). Further: nearly all actives have a fitted effect of over 30% in size. The settings on record: KMM1 myeloma viability, CellTiter-Glo ATP luminescence, 48 h; series mostly up to 45.8 µM. From the text:
PI: Beverly A. Mock Ph.D.
Laboratory of Cancer Biology and Genetics,
Center for Cancer Research, National Cancer Institute,
National Institute of Health, Bethesda, Maryland
Drug resistance and disease progression are common in multiple myeloma (MM) patients, underscoring the need for new therapeutic combinations. […] We hypothesized that effective combinations would reduce MYC expression and enhance p16 activity. […] These preclinical data identify potentially useful drug combinations for evaluation in drug-resistant MM and reveal potential mechanisms of combined drug sensitivity.
Described herein is the primary MIPE qHTS used to cherrypick compounds. Validated compounds were then further tested for potential synergistic activiy.
[1] Peat TJ, Gaikwad SM, Dubois W, Gyabaah-Kessie N, Zhang S, Gorjifard S, Phyo Z, Andres M, Hughitt VK, Simpson RM, Miller MA, Girvin AT, Taylor A, Williams D, D'Antonio N, Zhang Y, Rajagopalan A, Flietner E, Wilson K, Zhang X, Shinn P, Klumpp-Thomas C, McKnight C, Itkin Z, Chen L, Kazandijian D, Zhang J, Michalowski AM, Simmons JK, Keats J, Thomas CJ, Mock BA. Drug combinations identified by high-throughput screening promote cell cycle transition and upregulate Smad pathways in myeloma. Cancer Lett. 2023 Aug 1;568:216284. doi: 10.1016/j.canlet.2023.216284. Epub 2023 Jun 24. PMID: 37356470; PMCID: PMC10408729.
SEQUENCE No. (e.g., 1, 2, 3, etc.); […] (e.g., Cells, Incubation, Reagent, etc.); VALUE and DESCRIPTION.
1; Cells; 5 uL; white, solid bottom 1536-well Greiner assay plate.
2; Compounds; 23 nL; Kalypsis pin tool (Wako USA) equipped with a 1536-well pin head to transfer to the assay plates.
3; Incubation; 48 hours; 37C incubation.
4; Reagent;5uL; CellTiter Glo (Promega).
5; Detector; 425V; Luminescence; Viewlux PerkinElmer.
NOTES (numbers refer to Sequence numbers above)
1. The cell-based screening methods employed in this study were like those previously published. Briefly, the corresponding myeloma cell lines were screened in 1,536-well plates with 500 cells, 5-uL per well for inhibition of cell viability (assessed by measuring ATP levels with CellTiterGlo).
2. NCATS MIPE 4.0 library of approved and investigational drugs were added using the Kalypsis pin tool. Wells treated with DMSO only for 100% viability and media only cells for 0% viability were used as controls.
3. The assay plates were covered and incubated for 48 hours in a 37C, 5% CO2 incubator with controlled humidity.
4. After 48 hours, CellTilter-GloTM luminescent substrate mix (Promega) reagent was added to the assay plate and plates we incubated for 5 min at room temperature.
5. Signal was measured as median relative luminescence units on a ViewLux (PerkinElmer) multiplate reader.
[1] Heske CM, Davis MI, Baumgart JT, Wilson K, Gormally MV, Chen L, Zhang X, Ceribelli M, Duveau DY, Guha R, Ferrer M, Arnaldez FI, Ji J, Tran HL, Zhang Y, Mendoza A, Helman LJ, Thomas CJ. Matrix Screen Identifies Synergistic Combination of PARP Inhibitors and Nicotinamide Phosphoribosyltransferase (NAMPT) Inhibitors in Ewing Sarcoma. Clin Cancer Res. 2017 Dec 1;23(23):7301-7311. doi: 10.1158/1078-0432.CCR-17-1121. Epub 2017 Sep 12. PMID: 28899971; PMCID: PMC6636827.
In general terms: In ATP-based viability assays light output follows the ATP content of the culture.
Consider `CC(C)(Sc1ccc(CCN(CCCCC2CCCCC2)C(=O)NC2CCCCC2)cc1)C(=O)O`, for which the Potency result is “inactive”.
Take `CC(C)(C)NCC(O)c1ccc(O)c(CO)c1` (stereo not given): the Potency is 0.059 µM (active).
With `Cc1cc2c(C(C)C)c(O)c(O)c(C=O)c2c(O)c1-c1c(C)cc2c(C(C)C)c(O)c(O)c(C=O)c2c1O` the entry was “inactive”; with `CCc1ccc(CCOc2ccc(CC3SC(=O)NC3=O)cc2)nc1` (stereo not given), “inactive”.
`Cn1c(=O)c(F)c(Nc2ccc(I)cc2F)c2c(=O)n(C[C@@H](O)CO)cnc21`: the Potency is 16.6 µM (active).
The result for `CC(C)(N)C(=O)N[C@H](COCc1ccccc1)C(=O)N1CCC2(CC1)CN(S(C)(=O)=O)c1ccccc12` reads “inactive”.
As for `COc1ccc(COc2cc3oc(=O)c4cc(C(C)O)ccc4c3cc2OC)cc1` (stereo not given), the Potency is 4.69 µM (active).
With `CC(C=CC1=C(C)CCCC1(C)C)=CC=CC(C)=CC(=O)O` the entry was “inactive”; with `O=C(O)CCc1ccc(NCc2cccc(Oc3ccccc3)c2)cc1`, “inactive”; with `Cn1cnc2c(F)c(Nc3ccc(Br)cc3Cl)c(C(=O)NOCCO)cc21`, 5.26 µM (active).
The result for `CCOC(=O)C1=C[C@]2(CC)CCCN3CCc4c(n1c1ccccc41)[C@@H]32` reads 20.9 µM (active).
With `Cc1cnc(NC(=O)C2=C(O)c3ccccc3S(=O)(=O)N2C)s1` the entry was “inactive”; with `CCCS(=O)(=O)Nc1ccc(F)c(C(=O)c2c[nH]c3ncc(Cl)cc23)c1F`, 16.6 µM (active).
In the case of `C[C@H](NC(=O)Cc1cc(F)cc(F)c1)C(=O)N[C@@H]1C(=O)N(C)c2ccccc2-c2ccccc21`, the Potency entry is “inactive”.
The result for `Nc1nc2[nH]cc(CCc3ccc(C(=O)N[C@@H](CCC(=O)O)C(=O)O)cc3)c2c(=O)[nH]1` reads 0.59 µM (active).
The result for `CCCC(CCC)C(=O)O` reads “inactive”; that for `CC(C)(C)OC(=O)CN(Cc1ccc(Cl)cc1)Cc1ccc([N+](=O)[O-])s1`, “inactive”; that for `C[C@]12CC[C@H](O)CC1=CC[C@@H]1[C@H]2CC[C@]2(C)C(c3cccnc3)=CC[C@H]12`, “inactive”.
The result for `CC(C)C[C@H](NC(=O)[C@@H](O)[C@H](N)Cc1ccccc1)C(=O)O` reads “inactive”; that for `CN(C)c1ccc(C2Nc3ccc4ccccc4c3C3=C2C(=O)CC(C)(C)C3)cc1Br` (stereo not given), 4.69 µM (active); that for `CCCc1nn(C)c2c(=O)[nH]c(-c3cc(S(=O)(=O)N4CCN(C)CC4)ccc3OCC)nc12`, “inactive”.
For `CNC(=O)c1ccc(C)c(-n2c(C)cc(OCc3ccc(F)cc3F)c(Br)c2=O)c1`, the Potency is 4.69 µM (active).
`CNC(=O)c1ccc(N2C(=S)N(c3ccc(C#N)c(C(F)(F)F)c3)C(=O)C2(C)C)cc1F`: the Potency was 9.35 µM (active).
With `COc1nc(-c2ccc3c(c2)OCO3)n(-c2ccc(NC(=O)CSc3ccccc3)cc2)n1` the entry was “inactive”; with `Oc1ccc(C2CNCCc3c2cc(O)c(O)c3Cl)cc1` (stereo not given), “inactive”.
With `COc1ccc(CC2=NN3C([C@@H](CCc4ccccc4)[C@@H](C)O)=NC(C)C3C(=O)N2)cc1OC` (stereo not given in full) the entry was “inactive”.
In the case of `Nc1ccc(S(=O)(=O)Nc2ccnn2-c2ccccc2)cc1`, the Potency entry was “inactive”.
The result for `Cc1c(CN2CCN(C(=O)C(C)C)CC2)sc2c(N3CCOCC3)nc(-c3cnc(N)nc3)nc12` reads 0.059 µM (active); that for `Cc1oncc1C(=O)Nc1ccc(C(F)(F)F)cc1`, “inactive”.
The result for `Clc1cccc(Cl)c1NC1=NCCN1` reads “inactive”; that for `CC(C)NCC(O)COc1ccc(COCCOC(C)C)cc1` (stereo not given), “inactive”.
With `c1ccc([C@H]2CN3CCSC3=N2)cc1` the entry was “inactive”; with `Cn1cnc([N+](=O)[O-])c1Sc1ncnc2nc[nH]c12`, 2.96 µM (active); with `CC(C[N+](C)(C)C)OC(N)=O` (stereo not given), “inactive”.
Regarding `O=C1CCc2cc(OCCCCc3nnnn3C3CCCCC3)ccc2N1`, the Potency result was “inactive”.
Regarding `CCCc1nc2c(C)cc(-c3nc4ccccc4n3C)cc2n1Cc1ccc(-c2ccccc2C(=O)O)cc1`, the Potency entry was “inactive”.
For the compound `Nc1nc2c(ncn2COCCO)c(=O)[nH]1`, the Potency result was “inactive”.
With `Cc1csc(NC(=O)c2sc3nc4c(c(C(F)(F)F)c3c2N)CCC4)n1` the entry was “inactive”.
Take `Cc1ccccc1C(C(=O)NC1CCCC1)N(C(=O)Cn1cnc2ccccc21)c1cccc(F)c1` (stereo not given): the Potency result is “inactive”.
For `OC(CCN1CCCCC1)(c1ccccc1)C1CC2C=CC1C2` (stereo not given), the Potency entry is “inactive”.
